Measured values: PubChem BioAssay AID1159580 (chemical genetic matrix, 2015)
Values joined by “and” are separate entries in the source; they are usually repeats but may differ in a detail not shown here. Identical values can stand only once. The campaign covered roughly 5,500 compounds. About 2,000 (36%) were called active. About 18% were inconclusive and are not listed. No stated cut-off is given here; in the data, active means normalized growth mostly below about 0.91 (no sharp cut-off); inconclusive means no clear call, values can overlap the other calls; inactive means mostly above about 0.92. The list shows a part of the results.

Test: chemical genetic growth profiling, strain panel (AID 1159580);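 further: tested at 20 µM; growth read once vehicle control cultures reached saturation at 30 °C; 1 = growth at the plate median or of vehicle wells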
Details: growth OD

Measured: normalized growth

NCCS
inactive: S. cerevisiae deletion strains, locus YJR075W, strain HOC1, stronger effect = lower value 1.01 | S. cerevisiae deletion strains, locus YKL009W, strain mrt4, stronger effect = lower value 0.998 | S. cerevisiae deletion strains, locus YKL068W, stronger effect = lower value 1 | S. cerevisiae deletion strains, locus YKL085W, strain MDH1 (second series), stronger effect = lower value 1.01 | S. cerevisiae deletion strains, locus YKL085W, strain MDH1, stronger effect = lower value 1.01 | S. cerevisiae deletion strains, locus YKL160W, strain elf1, stronger effect = lower value 0.986 | S. cerevisiae deletion strains, locus YKL190W, strain CNB1, stronger effect = lower value 1.01 | S. cerevisiae deletion strains, locus YKR001C, strain vps1, stronger effect = lower value 1.01 | S. cerevisiae deletion strains, locus YKR026C, strain gcn3, stronger effect = lower value 0.947 | S. cerevisiae deletion strains, locus YKR091W, strain srl3, stronger effect = lower value 0.991 | S. cerevisiae deletion strains, locus YLL001W, strain dnm1, stronger effect = lower value 1 | S. cerevisiae deletion strains, locus YLL026W, stronger effect = lower value 0.996 | S. cerevisiae deletion strains, locus YLL041C, strain sdh2, stronger effect = lower value 0.998 | S. cerevisiae deletion strains, locus YLR027C, strain aat2, stronger effect = lower value 0.984 | S. cerevisiae deletion strains, locus YLR039C, strain RIC1, stronger effect = lower value 1.05 | S. cerevisiae deletion strains, locus YLR058C, strain SHM2, stronger effect = lower value 1.02 | S. cerevisiae deletion strains, locus YLR102C, strain apc9, stronger effect = lower value 1.01 | S. cerevisiae deletion strains, locus YLR113W, strain HOG1, stronger effect = lower value 0.996 | S. cerevisiae deletion strains, locus YLR221C, strain rsa3, stronger effect = lower value 0.992 | S. cerevisiae deletion strains, locus YLR258W, strain gsy2, stronger effect = lower value 0.998 | S. cerevisiae deletion strains, locus YLR262C, strain YPT6 (second series), stronger effect = lower value 0.953 | S. cerevisiae deletion strains, locus YLR262C, strain YPT6, stronger effect = lower value 1.03 | S. cerevisiae deletion strains, locus YLR268W, strain sec22, stronger effect = lower value 1.01 | S. cerevisiae deletion strains, locus YLR320W, strain mms22, stronger effect = lower value 0.985 | S. cerevisiae deletion strains, locus YLR330W, strain CHS5, stronger effect = lower value 1.01 | S. cerevisiae deletion strains, locus YLR342W, strain FKS1 (second series), stronger effect = lower value 1.04 | S. cerevisiae deletion strains, locus YLR342W, strain FKS1, stronger effect = lower value 0.969 | S. cerevisiae deletion strains, locus YLR357W, strain rsc2, stronger effect = lower value 0.962 | S. cerevisiae deletion strains, locus YLR370C, strain arc18, stronger effect = lower value 0.989 | S. cerevisiae deletion strains, locus YLR371W, strain rom2, stronger effect = lower value 1.02 | S. cerevisiae deletion strains, locus YLR384C, strain iki3, stronger effect = lower value 0.999 | S. cerevisiae deletion strains, locus YLR418C, strain cdc73, stronger effect = lower value 1.03 | S. cerevisiae deletion strains, locus YML016C, strain PPZ1, stronger effect = lower value 1.02 | S. cerevisiae deletion strains, locus YML032C, strain rad52, stronger effect = lower value 1.02 | S. cerevisiae deletion strains, locus YML120C, strain ndi1, stronger effect = lower value 0.988 | S. cerevisiae deletion strains, locus YML124C, strain tub3, stronger effect = lower value 1.02 | S. cerevisiae deletion strains, locus YMR058W, strain fet3, stronger effect = lower value 0.985 | S. cerevisiae deletion strains, locus YMR078C, strain ctf18, stronger effect = lower value 1.01 | S. cerevisiae deletion strains, locus YMR125W, strain sto1, stronger effect = lower value 0.968 | S. cerevisiae deletion strains, locus YMR129W, stronger effect = lower value 1.01 | S. cerevisiae deletion strains, locus YMR205C, strain PFK2, stronger effect = lower value 0.983 | S. cerevisiae deletion strains, locus YMR223W, strain ubp8, stronger effect = lower value 1.01 | S. cerevisiae deletion strains, locus YMR231W, strain pep5, stronger effect = lower value 0.999 | S. cerevisiae deletion strains, locus YMR263W, strain SAP30, stronger effect = lower value 1.01 and 0.99 | S. cerevisiae deletion strains, locus YMR307W, strain GAS1, stronger effect = lower value 1.02 | S. cerevisiae deletion strains, locus YNL067W, strain RPL9B, stronger effect = lower value 1.01 | S. cerevisiae deletion strains, locus YNL071W, strain lat1, stronger effect = lower value 0.956 | S. cerevisiae deletion strains, locus YNL128W, strain TEP1, stronger effect = lower value 1.01 | S. cerevisiae deletion strains, locus YNL153C, strain GIM3, stronger effect = lower value 1.01 | S. cerevisiae deletion strains, locus YNL175C, strain NOP13, stronger effect = lower value 1 | S. cerevisiae deletion strains, locus YNL183C, strain NPR1, stronger effect = lower value 0.981 | S. cerevisiae deletion strains, locus YNL197C, strain WHI3, stronger effect = lower value 1.01 | S. cerevisiae deletion strains, locus YNL209W, strain ssb2, stronger effect = lower value 0.989 | S. cerevisiae deletion strains, locus YNL224C, strain SQS1, stronger effect = lower value 1 | S. cerevisiae deletion strains, locus YNL233W, strain BNI4, stronger effect = lower value 1.02 | S. cerevisiae deletion strains, locus YNL248C, strain rpa49, stronger effect = lower value 0.983 | S. cerevisiae deletion strains, locus YNL250W, strain rad50, stronger effect = lower value 1.02 | S. cerevisiae deletion strains, locus YNL271C, strain bni1, stronger effect = lower value 1.01 | S. cerevisiae deletion strains, locus YNL298W, strain CLA4, stronger effect = lower value 1.03 | S. cerevisiae deletion strains, locus YNL307C, strain MCK1, stronger effect = lower value 1.02 | S. cerevisiae deletion strains, locus YNL322C, strain KRE1 (second series), stronger effect = lower value 0.979 | S. cerevisiae deletion strains, locus YNL322C, strain KRE1, stronger effect = lower value 1.01 and 1.02 | S. cerevisiae deletion strains, locus YNR049C, strain mso1, stronger effect = lower value 0.972 | S. cerevisiae deletion strains, locus YNR052C, strain pop2, stronger effect = lower value 1.01 | S. cerevisiae deletion strains, locus YOL006C, strain TOP1, stronger effect = lower value 1.04 | S. cerevisiae deletion strains, locus YOL012C, strain htz1 1.32 | S. cerevisiae deletion strains, locus YOL147C, strain pex11, stronger effect = lower value 1.02 | S. cerevisiae deletion strains, locus YOR001W, strain rrp6, stronger effect = lower value 0.992 | S. cerevisiae deletion strains, locus YOR061W, strain CKA2, stronger effect = lower value 1.02 | S. cerevisiae deletion strains, locus YOR069W, strain VPS5, stronger effect = lower value 1.01 | S. cerevisiae deletion strains, locus YOR070C, strain gyp1, stronger effect = lower value 0.982 | S. cerevisiae deletion strains, locus YOR080W, strain dia2, stronger effect = lower value 0.984 | S. cerevisiae deletion strains, locus YOR083W, strain WHI5 (second series), stronger effect = lower value 1.02 | S. cerevisiae deletion strains, locus YOR083W, strain WHI5, stronger effect = lower value 0.983 | S. cerevisiae deletion strains, locus YOR106W, strain vam3, stronger effect = lower value 0.969 | S. cerevisiae deletion strains, locus YOR136W, strain idh2, stronger effect = lower value 1.02 | S. cerevisiae deletion strains, locus YOR144C, strain elg1, stronger effect = lower value 1.02 | S. cerevisiae deletion strains, locus YOR184W, strain ser1, stronger effect = lower value 0.999 | S. cerevisiae deletion strains, locus YOR231W, strain MKK1, stronger effect = lower value 1.02 | S. cerevisiae deletion strains, locus YOR265W, strain rbl2, stronger effect = lower value 0.997 | S. cerevisiae deletion strains, locus YOR270C, strain vph1, stronger effect = lower value 0.995 | S. cerevisiae deletion strains, locus YOR290C, strain snf2, stronger effect = lower value 0.982 | S. cerevisiae deletion strains, locus YOR316C, strain cot1, stronger effect = lower value 1.02 | S. cerevisiae deletion strains, locus YPL051W, strain arl3, stronger effect = lower value 1 | S. cerevisiae deletion strains, locus YPL055C, strain LGE1, stronger effect = lower value 1.01 | S. cerevisiae deletion strains, locus YPL078C, strain atp4, stronger effect = lower value 0.988 | S. cerevisiae deletion strains, locus YPL106C, strain sse1, stronger effect = lower value 0.957 | S. cerevisiae deletion strains, locus YPL240C, strain hsp82, stronger effect = lower value 0.992 | S. cerevisiae deletion strains, locus YPL241C, strain CIN2, stronger effect = lower value 1.01 and 1 | S. cerevisiae deletion strains, locus YPL256C, strain CLN2, stronger effect = lower value 1.08 | S. cerevisiae deletion strains, locus YPR119W, strain clb2, stronger effect = lower value 1.01 | S. cerevisiae deletion strains, locus YPR141C, strain kar3, stronger effect = lower value 1.03 | S. cerevisiae deletion strains, locus YPR163C, strain tif3, stronger effect = lower value 1.02 | S. cerevisiae deletion strains, locus YPR167C, strain met16, stronger effect = lower value 1.01 | S. cerevisiae deletion strains, strain wtn01, stronger effect = lower value 1.09 | S. cerevisiae strains, strain wild type, stronger effect = lower value 1
